Assay results taken from PMC4552634, “A New Set of Chemical Starting Points with Plasmodium falciparum Transmission-Blocking Potential for Antimalarial Drug Discovery” (PLoS ONE, 2015).
About 3,200 (25%) of roughly 13,000 compounds showed an effect of 50% or more. The list shows a part of the results.

Test system: P. falciparum stage V gametocytes
Design: BacTiter-Glo ATP luminescence viability of purified stage V gametocytes in 384-well plates, per cent inhibition versus DMSO
Settings: 48 h, 5 µM; inhibitor

Row | Structure (SMILES) | % Inhibition [%]
1 | CC1CCCN(S(=O)(=O)c2cc(Br)cc3c2N(C(=O)C2CC2)CC3)C1 (centres unmarked) [TCMDC-123872] | 16.45
2 | O=C(/C=C/c1ccc(Cl)c(Cl)c1)NCCCCCN1CC[C@H](NC(=O)c2ccc3c(c2)OCO3)C1 [TCMDC-139563] | 17.23
3 | COc1cc(-n2c(CN3CCCC3)nc3cc(-c4ccc(Cl)cc4)sc3c2=O)ccc1OCCN1CCCC1 [TCMDC-135298] | 36.8
4 | CCN(CC)CCNC(=O)c1ccc(NC(=O)c2cc(-c3ccncc3)nc3ccccc23)cc1 [TCMDC-124495] | 0.6549
5 | Cc1nc(-c2cccc(C(=O)Nc3cnc4ccccc4c3)c2)no1 [TCMDC-135810] | 8.288
6 | CCN(CCCN1CCCCC1)c1cc(C)nc(Nc2ccc(Cl)c(C(F)(F)F)c2)n1 [TCMDC-132439] | 56.88
7 | CC(C)c1ccc2c(c1)c(SC(C)(C)C)c(CC(C)(C)C#N)n2Cc1ccc(Cl)cc1 [TCMDC-131974] | -57.09
8 | Cc1cc(Nc2ccc(C)c(Cl)c2)n2ncnc2n1 [TCMDC-123501] | -28.24
9 | CC(C)C(=O)NC(c1ccc(Cl)cc1)c1ccc2cccnc2c1O (stereo not drawn) [TCMDC-124343] | 44.71
10 | CS(=O)(=O)CCNCc1cc(-c2cc3ncnc(Nc4ccc(OCc5cccc(F)c5)c(Cl)c4)c3s2)cs1 [TCMDC-138726] | -0.4482
11 | O=C(Nc1cccc(-c2ccc(CN3CCCC3)cc2)c1)c1cccc(Cl)c1 [TCMDC-132643] | 24.88
12 | Cc1ccc(Cn2cnc3cc(C(=O)Nc4ccc(-c5ccc(CN(C)C)cc5)cc4)ccc3c2=O)o1 [TCMDC-132364] | 111.6
13 | Cc1nc2c(c(O)c1Cl)-c1ccc(Oc3cccc(C(F)(F)F)c3)cc1C2=O [TCMDC-136021] | 8.301
14 | CCCCC(=O)Nc1ccc(Nc2nc(C)cc(N3CCCC3)n2)cc1 [TCMDC-124717] | 46.79
15 | COc1ccccc1N1CCN(CCCCNC(=O)c2ccc(NC(=O)c3ccc(OC(F)(F)F)cc3)cc2)CC1 [TCMDC-137780] | -5.009
16 | COc1cc(Cc2cnc(N)nc2N)ccc1OCc1ccc(-c2csnn2)cc1 [TCMDC-138683] | -3.694
17 | COc1ccc(CCn2c(=N)c(C(=O)NCc3ccccc3)cc3c(=O)n4ccccc4nc32)cc1 [TCMDC-124472] | 34.54
18 | CCN1CCCC(CNC(=O)/C(=C/C=C/c2cc3cc(Cl)c(Cl)cc3[nH]2)OC)C1 (centres unmarked) [TCMDC-139380] | -27.83
19 | FC(F)(F)c1ccc2nc(-c3ccc(-c4cccc(CN5CCN(CCN6CCOCC6)CC5)c4)cc3)[nH]c2c1 [TCMDC-133943] | -11.41
20 | Cc1ccc(C(C)C)c(Oc2ccc3nc(N)nc(N)c3c2)c1 [TCMDC-135559] | -10.97

Row | Structure (SMILES) | % Inhibition [%]
21 | CCOc1cc(C(=O)Nc2ccc3nc(N(CC)CC)cc(C)c3c2)cc(OCC)c1OCC [TCMDC-124008] | -7.565
22 | COc1ccc(C(F)(F)F)cc1N1CCN(CCCCNC(=O)c2ccc(NC(=O)c3ccc(Cl)cc3)cc2)CC1 [TCMDC-138258] | -21.85
23 | COc1ccc2c(c1)CCN(CCN1CCC(CNC(=O)c3ccc(-c4ccc(C#N)cc4)cc3)CC1)C2 [TCMDC-138881] | -33.61
24 | Nc1ccc2[nH]cc(C3CCN(CC4CCC(NC(=O)/C=C/c5ccc(Cl)c(Cl)c5)CC4)CC3)c2n1 (stereo not drawn) [TCMDC-140064] | 97.26
25 | O=C(C=Cc1cccs1)Nc1ccc(-c2nc3ccccc3[nH]2)cc1 [TCMDC-123926] | -97.24
26 | CCOc1cc(C)ccc1N(C1CCN(CCCCNC(=O)c2ccc(-c3ccc(C(F)(F)F)cc3)cc2)CC1)S(=O)(=O)c1ccccc1 [TCMDC-138637] | 32.99
27 | CNc1c2c(nc3ccc(NC(=O)CCCCCCc4ccccc4)cc13)CCCC2 [TCMDC-139066] | 79.48
28 | Oc1ccccc1-c1nc2cccnc2n1CCc1cccc(C(F)(F)F)c1 [TCMDC-135091] | 14.7
29 | Cc1cccc(NC(=O)c2cnc(N3CCN(c4ccncc4)CC3)c(Cl)c2)c1 [TCMDC-134625] | 39.85
30 | Cc1cc(NC(=O)Nc2ccc(Cl)cc2F)c2ccccc2n1 [TCMDC-134658] | -34.71
31 | CCN(c1cc(C)nc(Nc2ccc(Cl)cc2)n1)[C@H]1CCN(Cc2ccccc2)C1 [TCMDC-132205] | -28.73
32 | O=C(Nc1ccc(F)cc1F)NC1CCN(c2ccnc3cc(Cl)ccc23)C1 (centres unmarked) [TCMDC-133658] | -14.22
33 | COc1ccc(C(=O)CCC(=O)N(Cc2ccc(-c3ccc(CNCCc4ccc(S(C)(=O)=O)cc4)cn3)cc2)Cc2ccc3c(c2)OCO3)cc1F [TCMDC-141514] | 67.48
34 | Cc1nc(-c2ccc(-c3ccc(C(=O)Nc4ccc(I)c(OCCN5CCCC5)c4)cc3)c(C)c2)no1 [TCMDC-139109] | 57.83
35 | OC(CNc1cccc(Cl)c1)Cn1c2ccc(Cl)cc2c2cc(Cl)ccc21 (centres unmarked) [TCMDC-125716] | 20.85
36 | c1cc2nc(CCCCc3nc4ccc(C5=N[C@H]6CCCC[C@H]6N5)cc4[nH]3)[nH]c2cc1C1=N[C@H]2CCCC[C@H]2N1 [TCMDC-137233] | 16.03
37 | O=C(c1ccc([N+](=O)[O-])o1)N1CCN(c2ccccc2)CC1 [TCMDC-125833] | 2.332
38 | O=C(/C=C/c1ccc(-c2nc3cc(F)c(F)cc3[nH]2)cc1)NCc1ccc(Cl)c(Cl)c1 [TCMDC-140462] | 80.74
39 | N#Cc1cccc(CN2CCCN(Cc3ccc(C(=O)Nc4ccc(Cl)cc4)cc3)CC2)c1 [TCMDC-136403] | 58.71
40 | Cc1cc2c(cc1C(F)(F)F)N(C(=O)Nc1cc(C(=O)NCCN(C)C)cc(C(F)(F)F)c1)CC2 [TCMDC-139884] | 20.84

Row | Structure (SMILES) | % Inhibition [%]
41 | Cc1[nH]c(C)c(-c2ccc(-c3ccc(OC(F)(F)F)cc3)nc2)c(=O)c1Br [TCMDC-136016] | 67.89
42 | CC[C@H]1CN2CC[C@@H]1C[C@H]2[C@H](O)c1ccnc2ccc(Cl)cc12 [TCMDC-141353] | -5.728
43 | CC(C)Sc1ccc(Cl)cc1CON1C(N)=NC(N)=NC1(C)C [TCMDC-131322] | 57.4
44 | Cc1cc(Nc2ccc(C(C)(C)C)cc2)c2[nH]ncc2n1 [TCMDC-131536] | -25.63
45 | CCCOc1cccc(C(=O)N[C@@H](Cc2ccccc2)[C@H](O)CNCc2cccc(OC)c2)c1 [TCMDC-136707] | 12.44
46 | CCC(ON1C(N)=NC(N)=NC1(C)C)c1ccccc1 (centres unmarked) [TCMDC-131604] | -12.67
47 | CC(C)c1ccc(NC(=O)c2ccc(C(=O)NC3CCN(CC4CCCCC4)C3)cc2)cc1 (centres unmarked) [TCMDC-136743] | -27.55
48 | CCN(CC)/C(=N/C(=N)Nc1ccc(C)cc1)NCCCCCCN/C(=N\C(=N)Nc1ccc(C)cc1)N(CC)CC [TCMDC-131810] | 116.5
49 | CCCNCCc1ccc(NS(=O)(=O)c2cccc(-c3ccc(Cl)cc3)c2)cc1 [TCMDC-141448] | 32.49
50 | COc1cc(OC)cc(-c2nn(-c3ccc([N+](=O)[O-])cc3Cl)c(=S)n2Cc2ccco2)c1 [TCMDC-135128] | 93.16
51 | Cc1ccc(CN2CCN(Cc3cccc(NC(=O)c4cccs4)c3)CC2)cc1C [TCMDC-141888] | 86.1
52 | CCN(CC)CCN(Cc1ccc(-c2ccc(C(F)(F)F)cc2)cc1)C(=O)Cn1c(CCc2ccc(F)c(F)c2)cc(=O)c2ccccc21 [TCMDC-141026] | 39.3
53 | CC(=O)Nc1ccc([N+](=O)[O-])c2c(Br)cccc12 [TCMDC-125386] | -53.09
54 | O=C(Nc1ccc(C(F)(F)F)cc1)NC1CCN(c2ccnc3cc(Cl)ccc23)C1 (centres unmarked) [TCMDC-133405] | -22.97
55 | COc1ccc(Cl)cc1-c1nc(C(=O)NCCN2CCCCC2)c(C)s1 [TCMDC-133714] | 60.47
56 | FC(F)(F)c1ccc2c(NCCNc3ccnc4cc(C(F)(F)F)ccc34)ccnc2c1 [TCMDC-137881] | -4.365
57 | Oc1cccc(Nc2nc(NCc3ccccc3)c3ccccc3n2)c1 [TCMDC-125640] | 36.33
58 | Cc1cc(N(CCCN(C)C)Cc2cc(F)cc(F)c2)nc(Nc2ccc(Cl)cc2)n1 [TCMDC-132203] | -7.276
59 | Cc1ccnc(NC(c2cccc(OCc3ccccc3)c2)c2ccc3cccnc3c2O)c1 (centres unmarked) [TCMDC-125558] | 93.78
